# Experimental data published in ChEMBL document CHEMBL3988442, “University of Dundee, Small-Polar-MMV Screening Library” (2021).
# For part of these data: Results with a measured potency or affinity are listed apart.
# Columns and labels:
# Set-up in all cases: scale not given: direction of the effect not stated beside the values
# [1] = biological target: Protein translocase subunit SecA (Escherichia coli (strain K12)) (UniProt P10408); assay: Assay to Identify E. coli SecA ATPase Inhibitors; format: functional; conditions: 30 µM
# [2] = biological target: T1, Ubiquitin-activating enzyme e1, putative (Leishmania donovani (strain BPK282A1)) (UniProt E9BSI1); assay: Leishmania donovani Ubiquitin Activating Enzyme (LdE1); format: functional; conditions: 30 µM
# T1 sequence (whole entry): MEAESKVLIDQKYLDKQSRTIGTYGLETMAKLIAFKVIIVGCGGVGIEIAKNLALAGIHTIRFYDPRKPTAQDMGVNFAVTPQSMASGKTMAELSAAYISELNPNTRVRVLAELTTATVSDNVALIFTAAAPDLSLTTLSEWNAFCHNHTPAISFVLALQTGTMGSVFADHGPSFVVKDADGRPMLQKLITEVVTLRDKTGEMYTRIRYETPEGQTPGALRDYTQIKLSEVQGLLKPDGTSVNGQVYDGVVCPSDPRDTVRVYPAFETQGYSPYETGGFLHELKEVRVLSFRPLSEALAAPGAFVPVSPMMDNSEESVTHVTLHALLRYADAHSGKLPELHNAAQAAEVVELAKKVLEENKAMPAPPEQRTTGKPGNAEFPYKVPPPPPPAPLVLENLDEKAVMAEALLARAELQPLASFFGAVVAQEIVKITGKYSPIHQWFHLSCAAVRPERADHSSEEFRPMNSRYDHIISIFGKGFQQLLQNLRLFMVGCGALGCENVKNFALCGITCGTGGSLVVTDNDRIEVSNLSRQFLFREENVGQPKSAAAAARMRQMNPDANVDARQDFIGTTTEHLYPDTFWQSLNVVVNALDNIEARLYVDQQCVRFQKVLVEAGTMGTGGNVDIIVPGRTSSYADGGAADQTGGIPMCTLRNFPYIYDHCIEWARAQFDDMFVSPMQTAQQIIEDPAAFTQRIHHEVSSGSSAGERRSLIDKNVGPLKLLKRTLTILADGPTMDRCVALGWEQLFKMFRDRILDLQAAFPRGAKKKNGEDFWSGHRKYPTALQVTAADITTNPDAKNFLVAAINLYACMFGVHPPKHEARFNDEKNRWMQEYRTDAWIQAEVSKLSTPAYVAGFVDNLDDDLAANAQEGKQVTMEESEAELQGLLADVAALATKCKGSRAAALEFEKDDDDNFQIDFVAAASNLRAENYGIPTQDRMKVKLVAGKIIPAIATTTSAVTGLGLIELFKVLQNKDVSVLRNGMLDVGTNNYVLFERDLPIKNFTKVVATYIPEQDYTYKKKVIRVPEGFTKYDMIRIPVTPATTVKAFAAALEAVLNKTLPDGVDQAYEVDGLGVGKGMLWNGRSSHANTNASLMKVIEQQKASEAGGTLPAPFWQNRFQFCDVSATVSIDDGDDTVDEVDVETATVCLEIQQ
# [3] = biological target: T2, Aspartate--tRNA(Asp/Asn) ligase (Mycobacterium tuberculosis (strain ATCC 25618 / H37Rv)) (UniProt P9WFW3); assay: Assay for Asp RNA synthetase-1 from Mycobacterium tuberculosis; format: functional; conditions: 30 µM; note: in the data most compounds retested in dose-response had high values
# T2 sequence (whole entry): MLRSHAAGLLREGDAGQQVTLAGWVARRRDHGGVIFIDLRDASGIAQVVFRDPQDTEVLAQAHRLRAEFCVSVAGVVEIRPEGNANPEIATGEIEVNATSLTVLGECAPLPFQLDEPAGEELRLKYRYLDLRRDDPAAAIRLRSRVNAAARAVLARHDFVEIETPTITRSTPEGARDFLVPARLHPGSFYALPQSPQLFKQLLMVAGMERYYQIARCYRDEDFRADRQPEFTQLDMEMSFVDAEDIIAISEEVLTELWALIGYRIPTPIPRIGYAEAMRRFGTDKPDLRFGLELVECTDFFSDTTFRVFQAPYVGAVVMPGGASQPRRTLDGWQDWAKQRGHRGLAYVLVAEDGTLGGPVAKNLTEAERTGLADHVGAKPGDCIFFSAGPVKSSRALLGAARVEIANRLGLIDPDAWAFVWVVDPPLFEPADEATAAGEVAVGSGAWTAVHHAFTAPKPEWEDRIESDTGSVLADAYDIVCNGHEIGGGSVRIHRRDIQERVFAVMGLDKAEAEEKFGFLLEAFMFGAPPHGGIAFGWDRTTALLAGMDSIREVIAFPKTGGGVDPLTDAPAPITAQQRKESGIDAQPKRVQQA
# [4] = biological target: AMP-activated protein kinase, AMPK (Homo sapiens) (UniProt P54646+O43741+P54619+Q9UGJ0+Q9Y478+Q13131+Q9UGI9); assay: AMP-dependent Kinase enzyme assay. An in vitro enzyme assay that detects ADP turnover that is directly proportional to AMPK activity. This uses naive AMPK that is activated during the assay with MK-8722; format: functional; conditions: 30 µM
# [5] = biological target: Sialic acid-binding Ig-like lectin 9 (Homo sapiens) (UniProt Q9Y336); assay: Hs-Siglec9 ALPHAscreen SOP 20170721; conditions: 10 µM
# [6] = system: Trypanosoma cruzi; assay: Trypanosoma cruzi phosphomannomutase and mannose-1-phosphate guanylyltransferase assay; format: functional; conditions: 10 µM
# [7] = biological target: T3, Arginase-2, mitochondrial (Homo sapiens) (UniProt P78540); assay: in vitro enzyme assay to detect the production of urea directly proportional to the activity of Arginase II; format: functional; conditions: 33.3 µM; note: in the data most compounds retested in dose-response had high values
# T3 sequence (whole entry): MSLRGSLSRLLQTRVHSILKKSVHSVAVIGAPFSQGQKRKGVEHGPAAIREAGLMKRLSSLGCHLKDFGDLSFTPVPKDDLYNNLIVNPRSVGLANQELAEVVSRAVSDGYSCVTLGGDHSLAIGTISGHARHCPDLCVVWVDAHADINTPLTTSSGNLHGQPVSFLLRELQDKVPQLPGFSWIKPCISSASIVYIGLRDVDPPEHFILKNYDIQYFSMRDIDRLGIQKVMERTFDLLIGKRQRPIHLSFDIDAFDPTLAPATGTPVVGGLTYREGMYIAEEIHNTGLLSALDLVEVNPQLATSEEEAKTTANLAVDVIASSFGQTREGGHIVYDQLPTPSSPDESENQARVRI
# [8] = biological target: T4, Proteasome subunit beta (Trypanosoma cruzi) (UniProt O96673); assay: Trypanosoma cruzi proteasome chymotrypsin-like activity (TcProtChymo) assay.; note: in the data most compounds retested in dose-response had high values; format: functional; conditions: 9.37 µM
# T4 sequence (whole entry): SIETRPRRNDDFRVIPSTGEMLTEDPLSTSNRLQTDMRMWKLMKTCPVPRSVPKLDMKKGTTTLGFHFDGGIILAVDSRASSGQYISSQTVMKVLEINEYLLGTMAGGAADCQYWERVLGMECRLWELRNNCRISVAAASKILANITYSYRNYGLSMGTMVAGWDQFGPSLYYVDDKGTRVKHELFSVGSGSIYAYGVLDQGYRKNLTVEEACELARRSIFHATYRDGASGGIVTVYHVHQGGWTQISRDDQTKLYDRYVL
# [9] = species: Homo sapiens; assay: To identify inhibition of the IFN signalling (Jak-Stat) pathway via expression of an eGFP reporter gene under the control of an IFN-stimulated response element (ISRE) containing MxA promoter.; format: functional; conditions: 30 µM
# [10] = biological target: Shiga toxin 2 (Escherichia coli O157:H7) (UniProt P09385+P09386); assay: E. coli 0.157:H7 Shiga Toxin SOP - stx2 screening assay; format: functional; conditions: 30 µM
# [11] = biological target: T5, Tyrosyl-tRNA synthetase, putative (Trypanosoma cruzi (strain CL Brener)) (UniProt Q4DSP6); assay: Trypanosoma cruzi tyrosyl tRNA synthetase (TcYRS) _High Tyrosine SOP; format: functional; conditions: 30 µM; note: in the data most compounds retested in dose-response had high values
# T5 sequence (whole entry): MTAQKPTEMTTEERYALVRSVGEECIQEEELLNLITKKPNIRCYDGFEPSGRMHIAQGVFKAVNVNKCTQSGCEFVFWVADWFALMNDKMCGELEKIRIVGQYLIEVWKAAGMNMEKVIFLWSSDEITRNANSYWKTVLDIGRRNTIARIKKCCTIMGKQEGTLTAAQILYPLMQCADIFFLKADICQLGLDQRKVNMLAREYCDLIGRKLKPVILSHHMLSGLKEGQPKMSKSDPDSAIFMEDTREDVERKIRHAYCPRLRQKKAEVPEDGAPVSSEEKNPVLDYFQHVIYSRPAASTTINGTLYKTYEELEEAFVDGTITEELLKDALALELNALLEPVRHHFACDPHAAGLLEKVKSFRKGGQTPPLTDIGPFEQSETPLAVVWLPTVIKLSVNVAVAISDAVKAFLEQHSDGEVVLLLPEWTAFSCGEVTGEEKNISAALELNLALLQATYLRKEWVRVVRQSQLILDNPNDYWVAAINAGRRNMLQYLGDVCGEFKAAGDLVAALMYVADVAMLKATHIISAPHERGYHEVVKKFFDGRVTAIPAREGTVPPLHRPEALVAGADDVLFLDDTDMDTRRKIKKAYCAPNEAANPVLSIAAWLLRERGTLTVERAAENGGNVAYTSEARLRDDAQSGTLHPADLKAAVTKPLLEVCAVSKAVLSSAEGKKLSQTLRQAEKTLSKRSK
# [12] = biological target: T5, Tyrosyl-tRNA synthetase, putative (Trypanosoma cruzi (strain CL Brener)); assay: Trypanosoma cruzi tyrosyl tRNA synthetase (TcYRS) SOP; format: functional; conditions: 30 µM
# [13] = biological target: Chromo domain-containing protein 1 (Saccharomyces cerevisiae (strain ATCC 204508 / S288c) (Baker's yeast)) (UniProt P32657); assay: ScCHD-1 Enzyme Inhibition Assay; format: functional; conditions: 30 µM; note: in the data most compounds retested in dose-response had high values
# Chromo domain-containing protein 1 (Saccharomyces cerevisiae (strain ATCC 204508 / S288c) (Baker's yeast)), sequence (P32657 whole entry, the tested form may be a part): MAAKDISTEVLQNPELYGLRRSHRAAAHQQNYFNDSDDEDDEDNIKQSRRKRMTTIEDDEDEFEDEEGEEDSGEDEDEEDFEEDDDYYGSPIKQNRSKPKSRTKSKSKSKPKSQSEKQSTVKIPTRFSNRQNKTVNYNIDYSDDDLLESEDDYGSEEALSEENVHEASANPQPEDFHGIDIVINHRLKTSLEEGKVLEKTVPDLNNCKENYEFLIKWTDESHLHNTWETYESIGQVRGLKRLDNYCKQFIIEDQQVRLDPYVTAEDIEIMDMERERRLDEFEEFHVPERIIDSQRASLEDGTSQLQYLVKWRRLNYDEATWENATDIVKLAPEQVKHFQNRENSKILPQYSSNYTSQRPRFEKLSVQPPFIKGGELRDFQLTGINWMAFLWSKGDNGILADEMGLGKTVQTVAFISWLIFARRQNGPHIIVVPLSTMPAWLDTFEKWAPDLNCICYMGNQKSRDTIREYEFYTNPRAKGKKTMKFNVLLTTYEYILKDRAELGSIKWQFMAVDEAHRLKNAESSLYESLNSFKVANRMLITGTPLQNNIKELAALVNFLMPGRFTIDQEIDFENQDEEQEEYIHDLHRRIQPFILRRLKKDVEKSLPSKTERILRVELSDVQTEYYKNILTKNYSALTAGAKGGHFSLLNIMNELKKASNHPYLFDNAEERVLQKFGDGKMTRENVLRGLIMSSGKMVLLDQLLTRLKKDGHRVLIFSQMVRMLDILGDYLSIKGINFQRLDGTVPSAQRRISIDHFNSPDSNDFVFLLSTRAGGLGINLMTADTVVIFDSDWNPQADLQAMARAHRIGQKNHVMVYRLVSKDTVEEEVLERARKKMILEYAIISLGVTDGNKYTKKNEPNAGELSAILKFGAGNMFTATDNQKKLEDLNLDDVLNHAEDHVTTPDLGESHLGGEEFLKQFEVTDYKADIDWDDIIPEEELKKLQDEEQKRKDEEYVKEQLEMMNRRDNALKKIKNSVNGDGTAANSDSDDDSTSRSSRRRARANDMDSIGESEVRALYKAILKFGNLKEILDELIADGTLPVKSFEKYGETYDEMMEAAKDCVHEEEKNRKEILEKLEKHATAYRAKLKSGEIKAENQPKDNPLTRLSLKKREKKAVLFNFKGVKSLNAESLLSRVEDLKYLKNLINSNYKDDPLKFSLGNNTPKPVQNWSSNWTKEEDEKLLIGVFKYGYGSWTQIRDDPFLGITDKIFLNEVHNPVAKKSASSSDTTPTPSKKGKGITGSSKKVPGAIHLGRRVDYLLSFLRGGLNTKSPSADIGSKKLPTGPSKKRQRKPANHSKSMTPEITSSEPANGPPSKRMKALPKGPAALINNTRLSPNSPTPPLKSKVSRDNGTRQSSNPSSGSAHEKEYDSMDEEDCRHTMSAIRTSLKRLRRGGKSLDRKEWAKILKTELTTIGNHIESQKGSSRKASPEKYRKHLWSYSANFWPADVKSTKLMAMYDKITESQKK
# Protein translocase subunit SecA (Escherichia coli (strain K12)), sequence (P10408 whole entry): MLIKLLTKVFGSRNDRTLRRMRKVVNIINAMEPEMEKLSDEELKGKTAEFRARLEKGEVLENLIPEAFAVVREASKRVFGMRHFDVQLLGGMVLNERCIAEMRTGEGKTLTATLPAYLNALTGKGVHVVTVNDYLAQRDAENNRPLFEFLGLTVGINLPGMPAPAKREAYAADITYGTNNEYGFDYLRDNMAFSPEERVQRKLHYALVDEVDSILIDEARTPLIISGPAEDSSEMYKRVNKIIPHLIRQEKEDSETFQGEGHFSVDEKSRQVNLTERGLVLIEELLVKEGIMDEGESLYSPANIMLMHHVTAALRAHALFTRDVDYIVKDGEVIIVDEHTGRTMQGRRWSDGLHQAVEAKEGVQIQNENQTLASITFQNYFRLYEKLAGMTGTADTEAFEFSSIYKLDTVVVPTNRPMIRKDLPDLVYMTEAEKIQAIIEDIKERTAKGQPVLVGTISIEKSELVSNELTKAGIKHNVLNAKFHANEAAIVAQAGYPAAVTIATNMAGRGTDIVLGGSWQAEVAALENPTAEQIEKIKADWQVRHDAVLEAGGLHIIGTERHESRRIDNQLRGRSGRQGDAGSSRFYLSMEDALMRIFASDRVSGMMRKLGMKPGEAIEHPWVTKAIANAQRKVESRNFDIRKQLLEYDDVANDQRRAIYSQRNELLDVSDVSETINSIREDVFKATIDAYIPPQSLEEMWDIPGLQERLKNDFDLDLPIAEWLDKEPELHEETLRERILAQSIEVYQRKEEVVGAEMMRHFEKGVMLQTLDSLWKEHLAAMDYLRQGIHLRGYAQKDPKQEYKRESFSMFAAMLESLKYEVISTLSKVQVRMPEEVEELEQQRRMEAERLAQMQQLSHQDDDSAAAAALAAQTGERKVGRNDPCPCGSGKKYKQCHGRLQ
# Sialic acid-binding Ig-like lectin 9 (Homo sapiens), sequence (Q9Y336 whole entry): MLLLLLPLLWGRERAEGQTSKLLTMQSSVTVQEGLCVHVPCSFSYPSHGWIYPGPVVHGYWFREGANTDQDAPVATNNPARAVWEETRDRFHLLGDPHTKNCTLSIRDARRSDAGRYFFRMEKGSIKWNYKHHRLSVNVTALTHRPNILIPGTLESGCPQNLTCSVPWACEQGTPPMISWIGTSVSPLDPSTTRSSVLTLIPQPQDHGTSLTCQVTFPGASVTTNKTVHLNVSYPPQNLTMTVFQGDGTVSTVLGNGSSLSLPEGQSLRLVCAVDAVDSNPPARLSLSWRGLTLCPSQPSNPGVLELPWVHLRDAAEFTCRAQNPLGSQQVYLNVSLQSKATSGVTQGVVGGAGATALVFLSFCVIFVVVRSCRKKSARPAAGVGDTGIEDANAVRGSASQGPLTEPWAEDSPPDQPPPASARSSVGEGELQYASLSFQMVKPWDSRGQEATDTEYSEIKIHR
Compound,Percent Effect [1] [%],Percent Effect [2] [%],Percent Effect [3] [%],Percent Effect [4] [%],Percent Effect [5] [%],Percent Effect [6] [%],Percent Effect [7] [%],Percent Effect [8] [%],Percent Effect [9] [%],Percent Effect [10] [%],Percent Effect [11] [%],Percent Effect [12] [%],Percent Effect [13] [%]
O=C(N[C@H]1CN[C@H]2CCCO[C@H]21)c1ccno1,-2.91,2.74,0.661,-1.51,4.01,4.76,-2.4,6.76,-9.47,2.67,4.17,6.17,2.08
O=C(N[C@H]1CN[C@H]2CCCO[C@H]21)c1cccnc1,1.71,16.4,-0.775,-3.57,7.91,5.36,-2.4,9.33,8.46,-2.82,8.33,11.1,-3
c1cncc(CO[C@H]2CC[C@H]3[C@@H]2OCCN3C2CCOCC2)c1,1.26,2.74,0.0456,-4.02,5.81,7.14,-0.399,4.37,-1.77,-20.6,3.12,8.64,1.15
COc1ccccc1OCC(=O)N1CCN(Cc2noc(C)n2)CC1,-5.45,13.5,3.51,-4.95,22,5.96,5.21,6.09,2.23,3.27,4.3,13.6,-7.11
O=C1CSC(c2cccs2)c2cnn(C3CCCC3)c2N1 (configuration not stated),-5.94,-12,7.29,3.55,10.9,3.73,-35.7,8.5,24,28.5,4.23,20.5,66.9
c1cnc(NC[C@@H]2CCC[C@@H]3CN(Cc4cc[nH]n4)C[C@@H]32)nc1,-1.01,10.8,-0.521,-5.7,-5.33,5.66,4.17,7.69,6.51,-15,10.9,15.8,-6.02
CC(Cn1cccn1)NCc1nc(-c2cccs2)no1 (configuration not stated),-4.32,5.26,-3.4,-6.35,2.35,3.08,-2.88,5.67,-9.95,4.43,4.43,16.1,-2.61
CN(C)[C@@H]1CCN(C(=O)Cc2ccc(F)cc2)[C@H]1Cc1cnn(C)c1,-0.511,13.3,7.04,9.81,-9.25,-4.72,-1.63,12.8,-1.72,-6.42,3.19,6.41,1.98
c1ccc(OC[C@H]2CCC[C@]23CN(Cc2nccs2)CCO3)nc1,1.87,0,-0.162,-19.9,5.02,-2.36,-15.2,3.08,34.4,-11.8,1.06,3.85,3.38
